Screening data: PubChem BioAssay, several laboratories
Most compounds without a hit are left out; they make up all but 4.1% or so of the library.
TWEAK-Fn14 inh – TWEAK-Fn14 signaling inhibition. inhibition, % at 10 µM. TWEAK-stimulated Fn14 reporter cells, luciferase luminescence, 8 h. AID 1159606. hit rate 2% among 360,000; in the data active = inhibition above about 50%
LMP1 NFkB inh – inhibitors of Epstein-Barr LMP1-induced NF-kappaB reporter. AID 504558. LMP1-induced NF-kappaB luciferase reporter cells, luminescence. hit rate 0.69% among 350,000. inhibition, % at 12.5 µM; in the data active = inhibition above about 41%; inconclusive = no clear call, values can overlap the other calls
Peg3 prom inh – Peg3 promoter activity inhibition | HeLa PEG-Prom luciferase reporter, luminescence, overnight | inhibition, % at 20 µM | hit rate 1.7% among 360,000;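 active = inhibition of at least 50% at 20 µM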
TROY signal inh – inhibitors of TROY-dependent NF-kB signaling; Q293 LMP1-TROYcd NF-kB luciferase reporter, 4 h; inhibition, % at 10 µM; hit rate 0.98% among 360,000; AID 1347056;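 active = compounds whose plate-normalised and pattern-corrected inhibition of the luciferase reporter signal at the single screening dose is 50% or more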
TRPM1 prom inh – MITF TRPM1 promoter inhibition in SK-MEL-5 cells; SK-MEL-5 TRPM1 promoter luciferase, 24 h; inhibition, % at 12.5 µM; hit rate 0.83% among 330,000;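 active = mean inhibition across replicates of 60% or more, whatever share of single replicates reaches that level; inconclusive = some that reach 60%, reason not given; inactive = mean inhibition across replicates below 60%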
Shn3 3UTR inh – inhibitors of Schnurri-3 3'UTR reporter in osteoblasts. hit rate 0.52% among 360,000. Clone20 osteoblast Shn3 3'UTR firefly luciferase, 24 h. inhibition, % at 12.5 µM. AID 588674;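 active = mean inhibition of at least 75% with every replicate also reaching 75%; inconclusive = mean inhibition at least 75% but some replicate below; inactive = mean inhibition below 75%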
Hits are given with their value; n = inactive; u = inconclusive; x = not tested or not shown.

SMILES | TWEAK-Fn14 inh | LMP1 NFkB inh | Peg3 prom inh | TROY signal inh | TRPM1 prom inh | Shn3 3UTR inh
CCOC(=O)c1ccc(NS(=O)(=O)c2cn(C)cn2)cc1 | n | n | n | n | n | n
NS(=O)(=O)c1ccc(CCNC(=O)c2cc(S(=O)(=O)N3CCCCC3)ccc2Cl)cc1 | n | n | n | n | x | n
COc1cc(/C=N/NC(=O)c2ccc(CN3c4cccc5cccc(c45)S3(=O)=O)cc2)cc(OC)c1O | n | n | 57 | n | n | n
Cc1ccc(NC(=S)N/N=C/c2ccc([N+](=O)[O-])s2)cc1 | n | n | n | n | 70 | n
CC(C)c1onc(C(=O)Nc2ccc3c(c2)OCO3)c1[N+](=O)[O-] | n | n | n | n | n | n
CC1CCN(c2ccc(-c3ccc(NC(=O)C(F)(F)F)cc3)nn2)CC1 | 62 | 46 | n | n | n | n
COc1ccc(/C=N/Nc2nc(C)c([N+](=O)[O-])c(N(C)c3ccccc3)n2)cc1OC | 82 | n | n | x | n | n
O=C(OCn1ncc(Cl)c(Cl)c1=O)c1cccc(C(F)(F)F)c1 | 98 | n | 104 | n | 94 | 97
O=C(CC1SC(=O)N(Cc2cccc3ccccc23)C1=O)Nc1nccs1 (stereo not drawn) | n | n | n | n | n | n
COc1ccc(N(/N=C2\Sc3ccccc3C2=O)C(C)=O)cc1 | n | n | n | n | n | n
Cc1ccc(-n2ccc(=O)c(C(=O)Nc3ccc(S(=O)(=O)N4CCOCC4)cc3)n2)cc1 | n | 45 | n | n | n | n
COc1ccc(CC2=C(O)c3ccccc3C(=O)C2=O)cc1 | n | n | n | n | n | n
COc1cc(/C=C/C(=O)OCC(=O)N(CC(C)C)c2c(N)n(Cc3ccccc3)c(=O)[nH]c2=O)ccc1O | n | n | n | n | n | n
CC(C)(C)c1ccc(/C=C(\c2nc3ccccc3[nH]2)S(=O)(=O)c2ccccc2)cc1 | 95 | n | 104 | n | 91 | 94
CCCCCc1nc2sc3c(c2c(=O)n1NC(=O)c1ccc([N+](=O)[O-])cc1)CC(C)(C)OC3 | 70 | n | n | n | n | n
COc1ccc(OC)c(/C=N/NC(=O)CSc2cc(C)nc3c(OC)cccc23)c1 | n | n | n | n | n | n
Cc1ccc2c(c1)sc1nc(=O)n(-c3ccc(Cl)cc3)c(=O)n12 | n | n | n | n | n | n
Cc1ccc2c(c1)C(=O)C(=O)N2Cc1ccc(Cl)cc1 | n | n | n | n | n | n
COc1ccc(N(C(=O)c2ccncc2)S(=O)(=O)c2ccc3c4c(cccc24)C(=O)N3C)cc1 | n | n | n | 63.9 | n | n
CCOc1ccc(CNc2ccc3c(c2)ncn3C(C)(C)C)cc1 | n | n | n | n | n | n
CC1(C)CC2CC(C)(CN2C(=O)c2ccccc2)C1 (stereo not drawn) | n | n | n | n | n | n
N=c1n(CC(=O)c2ccc(Br)s2)c2ccccc2n1Cc1ccccc1 | n | n | 101 | n | 90 | n
COc1cc(C(=O)O/N=C(\N)Cc2ccc([N+](=O)[O-])cc2)cc(OC)c1OC | n | x | n | n | x | n
Cc1cc2nccnc2cc1C | n | n | n | n | n | n
COc1cccc(NC(=S)/C(=C(\[O-])c2ccc(OC(F)F)cc2)[n+]2ccccc2)c1 | n | n | n | n | n | n
SMILES | TWEAK-Fn14 inh | LMP1 NFkB inh | Peg3 prom inh | TROY signal inh | TRPM1 prom inh | Shn3 3UTR inh
O=C(COC(=O)/C=C/c1ccc(C(F)(F)F)cc1)NCc1ccco1 | n | n | n | n | n | n
N#CCSc1nnc(-c2sc3ccccc3c2Cl)o1 | n | n | n | n | n | n
O=C(COc1ccc(Br)cc1)NC1CC1 | n | n | n | n | n | n
O=C(CSC1=N/C(=C/c2ccc(Cl)c(Cl)c2)C(=O)N1c1ccccc1F)NC1CC1 | 61.1 | n | n | n | n | n
COc1ccc(C2CC(=O)N(CC(=O)NCC3CCCO3)c3ccccc3S2)cc1 (stereo not drawn) | n | n | n | 52 | n | n
CCCN(C(=O)c1ccc(N(C)S(=O)(=O)c2ccc(C)cc2)cc1)C1CCS(=O)(=O)C1 (stereo not drawn) | n | n | n | n | n | n
CCOC(=O)c1c(C)n(C)c2ccc(O)c(CN3CCC(C)CC3)c12 | n | n | n | n | n | n
Oc1ccc(/C=N/N=C(c2ccccc2)c2ccccc2)c(O)c1O | n | n | n | n | n | n
COc1ccc(C2c3ccc4ccccc4c3Oc3ncn(CCN(C)C)c(=N)c32)cc1 (stereo not drawn) | n | n | 92 | n | 95 | n
CC(Cc1cccs1)NC(=O)Nc1ccc(F)cc1 (stereo not drawn) | n | n | n | n | n | 89.5
O=C(Nc1nnc(-c2ccc(Cl)cc2)o1)C1CCCCC1 | n | n | n | n | n | n
COc1cccc(-c2nnc3n2N=C(c2cc(OC)ccc2OC)CS3)c1 | n | n | n | n | n | n
Cc1[nH]c(-c2ccc3c(c2)OCO3)nc1C(=O)O | n | n | n | n | x | n
O=C(Nc1ccccc1-c1ccccc1NC(=O)c1ccco1)c1ccco1 | 66.1 | n | n | x | n | n
CCOc1ccc(N(CC(=O)Nc2ccccc2OCC)S(=O)(=O)c2c(C)noc2C)cc1 | n | n | n | n | 65 | n
CCC(c1nnnn1-c1ccc2c(c1)OCCO2)N1CCN(c2ccc(F)cc2)CC1 (stereo not drawn) | n | x | x | n | x | x
COc1ccccc1NC(=O)c1c(C)cc(=O)oc1C | 60 | n | n | n | n | n
Cc1nn(CC(=O)NCc2cccnc2)c(C)c1[N+](=O)[O-] | n | n | n | n | n | n
Cc1nn(CC(=O)N2CCCC2)c(=O)c2cc3cc(F)ccc3n12 | n | n | n | n | n | n
CCC[C@@H]1Cc2ccccc2N1C(C)=O | n | n | n | n | n | n
O=C(O)CC(CCc1ccccc1)OC1OC(CO)C(O)C(O)C1O (stereo not drawn) | 59 | n | n | n | n | n
CCCc1nc2ccccc2c(C(=O)OCC(=O)Nc2ccc(S(=O)(=O)N3CCOCC3)cc2)c1CC | n | n | n | 78 | n | n
CC(=O)Nc1ccc(S(=O)(=O)N(C)CC(=O)OC(C)C(=O)NC2CCCCC2)cc1 (stereo not drawn) | n | n | n | n | n | n
Nc1c(N(CCC2=CCCCC2)C(=O)COc2ccc(F)cc2Cl)c(=O)[nH]c(=O)n1Cc1ccccc1 | n | n | 106 | n | 97 | n
CN(CCO)c1cc(Sc2nc3ccccc3s2)c2nonc2c1[N+](=O)[O-] | n | n | 104 | n | 91 | 87
C[C@H]1CCC/C=C/[C@@H]2C[C@H](O)C[C@H]2[C@H](O)[C@H](S(=O)c2ccc(O)cc2)CC(=O)O1 (stereo partly drawn) | n | n | 52 | n | 83 | 87
CC(C)C[C@H]1CNC(=S)N1C[C@H]1CCCN1C[C@H](CC(C)C)N1C[C@H](Cc2ccc(O)cc2)N(CC2CCCCCC2)C1=S | n | x | 87 | n | x | n
CCN(CC(=O)Nc1ccc2c(c1)OCCO2)C(=O)COc1cc(C)ccc1Cl | 87 | n | n | n | n | n
Cc1ccc(C(=O)NCC(=O)OCCOc2ccccc2Cl)cc1 | n | n | n | n | n | n
CC(=O)N1c2ccc(S(=O)(=O)N3CCC(C(=O)Nc4cccc(F)c4)CC3)cc2CC1C (stereo not drawn) | n | n | n | n | n | 86.4
